This is a sample that favours compounds with a hit; in the whole collection about 27% have one here.
CYP2C9 inhib – inhibitors of human CYP2C9. P11712. CYP2C9 Supersomes, luciferin-H conversion, luminescence. inhibition, % at 5 µM. 96,000 tested, 20% active. AID 777;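 active = blocking of liver enzyme CYP2C9 beyond about 50% at 5 µM, limit read from the data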
Target sequence (P11712 whole entry, looked up): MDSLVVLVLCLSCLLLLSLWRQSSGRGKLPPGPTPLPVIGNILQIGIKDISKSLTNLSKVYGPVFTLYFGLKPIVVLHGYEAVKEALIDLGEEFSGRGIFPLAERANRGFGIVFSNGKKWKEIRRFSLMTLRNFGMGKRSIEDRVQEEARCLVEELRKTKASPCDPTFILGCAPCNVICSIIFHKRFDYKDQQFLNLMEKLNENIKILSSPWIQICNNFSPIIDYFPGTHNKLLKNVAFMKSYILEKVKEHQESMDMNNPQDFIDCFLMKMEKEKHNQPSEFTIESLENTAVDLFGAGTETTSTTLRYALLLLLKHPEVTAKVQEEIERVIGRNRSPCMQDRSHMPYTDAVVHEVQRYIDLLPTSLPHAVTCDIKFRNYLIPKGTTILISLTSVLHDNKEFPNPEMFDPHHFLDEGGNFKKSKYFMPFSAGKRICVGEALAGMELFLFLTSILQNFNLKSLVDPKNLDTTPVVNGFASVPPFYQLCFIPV
CYP2C9 act – CYP2C9 (human) activation; 96,000 tested, 1.4% active; recombinant CYP2C9, luciferin-H conversion, luminescence; hits give high values; factor 1 = untreated enzyme, 0 = blocked; P11712; activation factor at 5 µM; AID 1024;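 active = activation factor of 2 or more for CYP2C9 at a 5 µM dose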;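 also: 0 = sulfaphenazole-blocked wells and 1 = vehicle-only wells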
sEH inh – blocks human soluble epoxide hydrolase activity | inhibition, % at 2 µM | AID 707 | 91,000 tested, 0.34% active | P34913 | recombinant human sEH enzymatic activity assay; in the data active = inhibition above about 80%
CYP2C19 act – activators of human cytochrome P450 2C19. recombinant CYP2C19, luciferin-H EGE luminescence; hits give high values; 0 = fully inhibited enzyme, 1 = untreated enzyme. activation factor at 5 µM. 96,000 tested, under 10 active. AID 1025;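 active = activation factor of at least 2 at 5 µM in the primary screen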;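 also: 0 = wells with 2.5 mM tranylcypromine and 1 = vehicle-only wells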
sEH act – soluble epoxide hydrolase (human) activation | P34913 | purified human sEH enzymatic activity, activator screen | activation, % at 2 µM | 91,000 tested, 0.04% active; in the data active = activation above about 37%
CYP2C19 inhib – blocks human cytochrome P450 2C19 | CYP2C19 Supersomes, luciferin-H EGE luminescence, 30 min | P33261 | inhibition, % at 5 µM | 96,000 tested, 21% active;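 active = CYP2C19 inhibition above a set limit at 5 µM in the primary screen, cut at about 50% in these data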;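 also: plate controls were negative control wells for no effect and 2.5 mM tranylcypromine positive control for full effect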
The depositor's hits bear a star; . = no result shown.

SMILES | CYP2C9 inhib | CYP2C9 act | sEH inh | CYP2C19 act | sEH act | CYP2C19 inhib
O=C(c1ccccc1)N(Cc1ccc2c(c1)OCO2)Cc1nc2ccccc2c(=O)[nH]1 | 90* | 0.1 | -3 | 0.1 | 3 | 92*
CCC(CO)NCCNC(CC)CO (stereo unspecified) | -10 | 1.1 | 6 | 1.1 | -6 | -10
CC(=O)NC(Cc1ccc(C(C)C)cc1)C(=O)NC1CCN(c2nc(C)cc(C)n2)CC1 (stereo unspecified) | -35 | 1.4 | . | 0.4 | . | 60*
CCCCOC(=O)Cn1c(=O)c2c(nc(Br)n2Cc2ccccc2)n(C)c1=O | 78* | 0.2 | . | 0.1 | . | 89*
Cc1cc(NC(=O)c2ccco2)no1 | 10 | 0.9 | -6 | 1 | 8 | 1
COc1ccccc1C(=O)N1CCN(c2ccccn2)CC1 | 27 | 0.7 | -1 | 0.7 | 0 | 32
COc1ccc(N2C(=NC(C)=O)SC3CS(=O)(=O)CC32)cc1OC (stereo unspecified) | 8 | 0.9 | -3 | 1 | 3 | 0
CCOC(=O)C1=C(C)NC2=C(C(=O)c3ccccc32)C1c1cccnc1 (stereo unspecified) | -1 | 1 | -2 | 0.9 | 4 | 11
Cn1cc(-c2nnc(-c3ccccc3)o2)c2ccccc21 | -143 | 2.4* | 8 | 1.1 | -5 | -6
C=CCNC(=O)CN(c1ccc(F)cc1)S(=O)(=O)c1ccc(OC)cc1 | 64* | 0.4 | -10 | 0.1 | 10 | 92*
CCCc1nc(SCC(=O)N2CCC(Cc3ccccc3)CC2)c2c(=O)n(C)c(=O)n(C)c2n1 | 95* | 0.1 | 6 | 0.3 | -4 | 66*
Cc1nn(C)c(Cl)c1NC(=O)OCc1ccccc1 | -49 | 1.5 | . | 0.7 | . | 33
CC(C)(C)NC(=O)COC(=O)c1cc(F)c(F)cc1Cl | 1 | 1 | 4 | 0.2 | -3 | 77*
CCOC(=O)c1cnc2c(-c3ccccc3)c(C)nn2c1N | 13 | 0.9 | -3 | 0.9 | 4 | 8
Cc1occc1-c1nnc(SCC(=O)NCc2ccco2)n1CC(C)C | -18 | 1.2 | 34 | 0.9 | -34 | 6
CCOC(=O)c1c(NC(=O)Cn2nnc3ccccc32)sc2c1CCC(C)C2 (stereo unspecified) | 88* | 0.1 | . | 0.4 | . | 61*
Cc1ccc(S(=O)(=O)N(CC(=O)N2CCCCC2)c2cccc(C)c2)cc1 | . | . | -10 | . | 12 | .
COCCNC(=O)COc1ccc(Oc2ccccc2)cc1 | 7 | 0.9 | -6 | 0.8 | 8 | 22
Cc1c(C(=O)OC2CCCC2)[nH]c2c1C(=O)CC(c1ccco1)C2 (stereo unspecified) | 52* | 0.5 | . | 0.8 | . | 22
COc1cc2c(cc1OC)-c1nnc(-c3ccco3)n1C1(CCCC1)C2 | . | . | -18 | . | 25 | .
Clc1cccc(CSC2=NCCCN2)c1 | . | . | -5 | . | 5 | .
Cc1cc(N2CCOCC2)c(F)cc1C(=O)c1ccccc1 | 13 | 0.9 | 4 | 0.4 | -2 | 59*
O=C(CC(=O)N1CCN(c2ccccn2)CC1)Nc1ccc2nc3n(c(=O)c2c1)CCCCC3 | 78* | 0.2 | -4 | 0.7 | 3 | 28
COc1ccc2c(c1)c(C(O)CN1CCC3(CC1)OCCO3)c(C)n2C (stereo unspecified) | 7 | 0.9 | 16 | 0.7 | -16 | 26
CC1CCCCN1C(=O)CSc1ccc(-c2ccc(F)cc2)nn1 (stereo unspecified) | 35 | 0.7 | 0 | 0.4 | -1 | 61*
SMILES | CYP2C9 inhib | CYP2C9 act | sEH inh | CYP2C19 act | sEH act | CYP2C19 inhib
CCCCn1c(=O)[nH]c(=O)c2c1nc(COc1ccc(C#N)cc1)n2CCC | 90* | 0.1 | . | 0.7 | . | 25
CCOC(=O)c1nnn(CC(=O)Nc2cccc(OC)c2)c1C(=O)OCC | 59* | 0.4 | 8 | 0.5 | -7 | 50
c1ccc(-n2ncc3c(N4CCN(c5ccccn5)CC4)nc(N4CCOCC4)nc32)cc1 | 25 | 0.8 | . | 0.8 | . | 18
COCCOC(=O)c1c(C)oc2ccc(OC(=O)c3ccc4c(c3)OCO4)cc12 | 87* | 0.1 | -3 | 1.1 | 4 | -10
COc1ccc(-c2nnc3n2N=C(c2ccccc2)CS3)cc1OC | 76* | 0.2 | . | 0.5 | . | 52*
Cc1ccc(C(=O)N/C(=C/c2ccco2)C(=O)Nc2cccc(C)c2)cc1 | 90* | 0.1 | 2 | 0.5 | 0 | 51*
O=S(=O)(Nc1ccccn1)c1ccc(C2CCCCC2)cc1 | 40 | 0.6 | -3 | 0.8 | 1 | 23
Clc1cccc(NCc2nnc(SCc3ccccc3)o2)c1 | 83* | 0.2 | 11 | 0.2 | -12 | 82*
O=C(O)c1ccc(Cl)c(S(=O)(=O)N2CCCCCC2)c1 | 15 | 0.8 | . | 1 | . | 0
CC(C)CN1C(=O)c2ccc(C(=O)Nc3ccncc3)cc2C1=O | 97* | 0 | . | 0 | . | 98*
COc1ccc(F)cc1S(=O)(=O)Nc1ccc2c(c1)OCCO2 | 7 | 0.9 | . | 0.7 | . | 34
COC(=O)C1=C(C)OC(N)=C(C#N)C1c1ccccc1 (stereo unspecified) | 44 | 0.6 | 8 | 0.2 | -5 | 83*
COc1ccc(CC(=O)N2CCCc3ccccc32)cc1 | 20 | 0.8 | 10 | 0.4 | -7 | 55*
Cc1cccc(C(=O)N2CCN(c3ncnc4c3cnn4-c3ccccc3)CC2)c1 | . | . | -11 | . | 15 | .
Cc1ccc(C)c(Cn2c(=O)n(-c3ccc(CC(=O)NCc4ccco4)cc3)c(=O)c3sccc32)c1 | 23 | 0.8 | 1 | 1.1 | 0 | -7
COCCCn1c(SCC(=O)N2CCc3ccccc32)nnc1-c1ccco1 | . | . | 1 | . | 0 | .
COc1cc(OC)cc(C(=O)N/N=C/c2ccc(OC)c(COc3ccc(F)cc3)c2)c1 | 10 | 0.9 | -4 | 0.7 | 7 | 33
COc1ccc2oc(=O)c(C(=O)n3ccc(C)n3)cc2c1 | 5 | 0.9 | -9 | 0.9 | 6 | 5
O=c1c2c(-c3ccco3)csc2nc(SCc2cn3cccnc3n2)n1-c1ccccc1 | 97* | 0 | 50 | 0.5 | -50 | 53*
Cc1ccc(S(=O)(=O)N2CCN(C(=O)CSc3nnnn3C)C2)cc1 | -8 | 1.1 | 2 | 1 | -3 | -4
COC(=O)CSc1ccc2nnc(-c3ccc(F)cc3)n2n1 | 50 | 0.5 | -25 | 1 | 26 | 4
CCc1nc(SCC(=O)NCCc2ccccc2)c2oc3ccccc3c2n1 | 68* | 0.3 | -6 | 0.4 | 6 | 57*
O=S(=O)(NCc1cn2ccsc2n1)c1ccc2c(c1)OCCO2 | -64 | 1.6 | 5 | 0.1 | -1 | 87*
COc1ccccc1N1CCN(c2cc(=O)n(Cc3ccc(F)cc3)c(=O)[nH]2)CC1 | . | . | 4 | . | -5 | .
